From the supplement of paper PMC6992640
± gives the standard deviation of the averaged measurements.

How the values were obtained:
Assay in all cases: cell viability (% of vehicle); higher = less cytotoxic
Conditions in all cases: 10 µM; 72 h
HCI01 = test system: HCI01 (cells of a triple-negative basal-like breast cancer xenograft)
HCI03 = test system: HCI03 (cells of an ER-positive luminal breast cancer xenograft)
HCI09 = test system: HCI09 (cells of a triple-negative luminal androgen receptor type breast cancer xenograft)
HCI11 = test system: HCI11 (cells of an ER-positive luminal breast cancer xenograft)
HCI13 = test system: HCI13 (cells of an ER-positive luminal breast cancer xenograft)
HCI16 = test system: HCI16 (cells of a triple-negative basal-like breast cancer xenograft)
UCD52 = test system: UCD52 (cells of a triple-negative basal-like breast cancer xenograft)
WHIM2 = test system: WHIM2 (cells of a triple-negative basal-like breast cancer xenograft)
WHIM30 = test system: WHIM30 (cells of a triple-negative basal-like breast cancer xenograft)
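Also: PDX cells carrying CMV promoter-driven luciferase, viability read as total photon flux per second by IVIS imaging following D-luciferin, vehicle control 0.1% DMSO.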

SMILES	cell viability (HCI01)	cell viability (HCI03)	cell viability (HCI09)	cell viability (HCI11)	cell viability (HCI13)	cell viability (HCI16)	cell viability (UCD52)	cell viability (WHIM2)	cell viability (WHIM30)
CCC1OC(=O)C(C)C(OC2CC(C)(OC)C(O)C(C)O2)C(C)C(OC2OC(C)CC(N(C)C)C2O)C(C)(OC)CC(C)C(=O)C(C)C(O)C1(C)O (stereo not given) [Clarithromycin]	112 ± 5.1	137	94.7 ± 19	116	125 ± 11	96.6	95.5 ± 8.8	104 ± 10	113 ± 22
C[N+](C)(CCOc1ccccc1)Cc1ccccc1.O=C(O)c1cc2ccccc2cc1[O-] [Bephenium Hydroxynaphthoate]	121 ± 9.4	127	128 ± 23	125	103 ± 21	104	89.6 ± 12	112 ± 22	151 ± 20
CCCC(C(=O)OCCN(CC)CC)(c1ccccc1)c1ccccc1.Cl [SKF 525A (hydrochloride)]	103 ± 33	123	93.8 ± 1.2	66.3	103 ± 28	130	61.5 ± 5.9	99.1 ± 11	119.8 ± 0.2
CN1CCN(c2c(F)cc3c(=O)c(C(=O)O)cn4c3c2OCN4C)CC1 [Marbofloxacin]	99.12 ± 0.67	99.3	69.9 ± 9	138	129 ± 17	114	136 ± 18	75.5 ± 2.6	148 ± 30
Cc1ccnc2c1NC(=O)c1cccnc1N2C1CC1 [Nevirapine]	112 ± 2.5	105	122 ± 49	113	96.5 ± 3.9	96	96.8 ± 6.9	93.1 ± 23	130 ± 5.6
